Among the data in the supplement of paper PMC6411743 are NP40-soluble protein abundance values, retold here.

Compound in the test: Nc1nc2c(ncn2[C@@H]2O[C@H](COP(=O)(O)OP(=O)(O)OP(=O)(O)O)[C@@H](O)[C@H]2O)c(=O)[nH]1 [guanosine triphosphate]
The experiment in a line: NP40-soluble protein abundance relative to vehicle (solubility fold change) (ratio); higher = more soluble protein in presence of GTP. Here is the method: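 Solubility proteome profiling in Jurkat crude lysate. Lysate was treated with Mg-GTP (0.1-10 mM) for 10 min at room temperature and 3 min at 37 °C, then solubilised with 0.8% NP40 and benzonase, followed by ultracentrifugation. Proteins were quantified by TMT10 LC-MS/MS; the value is the NP40-soluble abundance relative to the NP40-processed vehicle, from 3 independent experiments.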

± gives the standard deviation of the averaged measurements. Targets with the largest changes are over-represented here; the source holds about 5,400 in all.

Sequence of UniProt O43809 (O43809 whole entry): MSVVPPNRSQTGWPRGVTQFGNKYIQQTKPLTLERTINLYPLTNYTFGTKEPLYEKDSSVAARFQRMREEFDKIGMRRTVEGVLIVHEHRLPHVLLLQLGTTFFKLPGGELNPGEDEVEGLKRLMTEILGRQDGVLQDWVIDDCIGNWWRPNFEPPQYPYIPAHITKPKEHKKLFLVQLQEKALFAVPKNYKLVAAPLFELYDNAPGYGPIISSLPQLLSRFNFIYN
Sequence of UniProt P49588 (P49588 whole entry): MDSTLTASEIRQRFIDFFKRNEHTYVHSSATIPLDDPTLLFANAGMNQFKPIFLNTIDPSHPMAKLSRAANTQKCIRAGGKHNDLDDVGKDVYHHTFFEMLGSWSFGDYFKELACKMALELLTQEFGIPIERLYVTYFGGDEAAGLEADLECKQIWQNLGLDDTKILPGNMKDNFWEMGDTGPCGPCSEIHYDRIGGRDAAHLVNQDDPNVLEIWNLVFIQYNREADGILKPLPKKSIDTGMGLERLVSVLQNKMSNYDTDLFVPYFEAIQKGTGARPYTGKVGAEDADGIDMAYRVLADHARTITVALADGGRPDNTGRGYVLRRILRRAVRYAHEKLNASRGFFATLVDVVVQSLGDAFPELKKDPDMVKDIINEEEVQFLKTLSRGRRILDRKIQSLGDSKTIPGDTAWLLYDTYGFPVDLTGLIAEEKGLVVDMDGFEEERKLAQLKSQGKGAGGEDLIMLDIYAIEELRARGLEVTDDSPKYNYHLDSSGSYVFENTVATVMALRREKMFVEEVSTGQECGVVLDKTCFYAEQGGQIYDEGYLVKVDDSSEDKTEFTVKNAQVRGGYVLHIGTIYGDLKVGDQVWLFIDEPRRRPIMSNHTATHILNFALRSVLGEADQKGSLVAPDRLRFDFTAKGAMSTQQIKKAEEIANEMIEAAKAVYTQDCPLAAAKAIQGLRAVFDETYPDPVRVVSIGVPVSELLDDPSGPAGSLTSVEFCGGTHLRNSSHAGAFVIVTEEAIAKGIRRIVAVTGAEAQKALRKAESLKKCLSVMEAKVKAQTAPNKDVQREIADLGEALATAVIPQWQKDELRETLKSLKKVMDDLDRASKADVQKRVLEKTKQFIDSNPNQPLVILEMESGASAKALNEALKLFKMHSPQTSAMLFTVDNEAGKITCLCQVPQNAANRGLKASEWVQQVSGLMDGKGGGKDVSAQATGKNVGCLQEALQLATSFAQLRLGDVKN
Sequence of UniProt O94906 (O94906 whole entry): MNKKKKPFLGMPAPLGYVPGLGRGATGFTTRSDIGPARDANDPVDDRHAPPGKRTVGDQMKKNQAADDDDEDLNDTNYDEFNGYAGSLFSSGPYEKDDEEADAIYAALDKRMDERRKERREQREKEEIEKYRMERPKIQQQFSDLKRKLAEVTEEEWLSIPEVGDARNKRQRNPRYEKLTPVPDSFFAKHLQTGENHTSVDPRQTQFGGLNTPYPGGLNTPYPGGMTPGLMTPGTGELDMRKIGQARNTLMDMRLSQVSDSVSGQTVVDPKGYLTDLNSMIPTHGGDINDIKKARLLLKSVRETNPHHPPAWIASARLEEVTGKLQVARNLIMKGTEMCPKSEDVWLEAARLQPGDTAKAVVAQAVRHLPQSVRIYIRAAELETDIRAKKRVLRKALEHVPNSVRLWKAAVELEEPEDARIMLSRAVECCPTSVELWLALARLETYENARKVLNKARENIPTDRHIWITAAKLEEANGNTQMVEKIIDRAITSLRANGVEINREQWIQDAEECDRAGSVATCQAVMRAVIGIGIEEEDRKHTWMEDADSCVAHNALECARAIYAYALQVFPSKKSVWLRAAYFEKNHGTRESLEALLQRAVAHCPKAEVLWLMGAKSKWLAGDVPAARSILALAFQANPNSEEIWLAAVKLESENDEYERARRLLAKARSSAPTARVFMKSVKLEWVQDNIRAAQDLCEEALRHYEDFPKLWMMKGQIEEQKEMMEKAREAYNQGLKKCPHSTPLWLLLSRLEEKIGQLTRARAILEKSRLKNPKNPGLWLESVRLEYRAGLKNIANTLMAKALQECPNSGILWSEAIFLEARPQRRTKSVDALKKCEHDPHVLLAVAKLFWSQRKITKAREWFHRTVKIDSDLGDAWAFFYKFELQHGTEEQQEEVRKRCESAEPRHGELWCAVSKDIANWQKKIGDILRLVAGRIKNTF

Take NUDT21 (UniProt O43809): the NP40-soluble protein abundance by setting is: (concentration: 0.1mM) 1.11 ± 0.12; (concentration: 0.5mM) 1.39 ± 0.12; (concentration: 1mM) 1.64 ± 0.21; (concentration: 2mM) 1.86 ± 0.31; (concentration: 4mM) 2.02 ± 0.39; (concentration: 6mM) 2.04 ± 0.35. Also, the NP40-soluble protein abundance (concentration: 8mM) turned out to be 1.97 ± 0.25 and the NP40-soluble protein abundance (concentration: 10mM) amounted to 2.07 ± 0.44.

As to UniProt P49588|P49588-2, the NP40-soluble protein abundance amounted to 0.95 ± 0.017 (concentration: 0.1mM); 0.981 ± 0.025 (concentration: 0.5mM); 0.928 ± 0.032 (concentration: 1mM); 0.895 ± 0.034 (concentration: 2mM); 0.876 ± 0.043 (concentration: 4mM); 0.905 ± 0.041 (concentration: 6mM). Further, the NP40-soluble protein abundance by setting is: (concentration: 8mM) 0.877 ± 0.04; (concentration: 10mM) 0.848 ± 0.052.

Regarding POLR2E (UniProt P19388), the NP40-soluble protein abundance runs as follows: (concentration: 0.1mM) 1.06 ± 0.11; (concentration: 0.5mM) 1.09 ± 0.11; (concentration: 1mM) 1.15 ± 0.16; (concentration: 2mM) 1.19 ± 0.18; (concentration: 4mM) 1.22 ± 0.18; (concentration: 6mM) 1.19 ± 0.19. Moreover, the NP40-soluble protein abundance worked out at 1.16 ± 0.16 (concentration: 8mM) and 1.11 ± 0.16 (concentration: 10mM).

On to HMGN4 (UniProt O00479), for which the NP40-soluble protein abundance by setting is: (concentration: 0.1mM) 1.08 ± 0.057; (concentration: 0.5mM) 1.06 ± 0.12; (concentration: 1mM) 1.02 ± 0.12; (concentration: 2mM) 1.31 ± 0.04; (concentration: 4mM) 1.83 ± 0.15; (concentration: 6mM) 2.26 ± 0.16. Further, the NP40-soluble protein abundance turned out to be 1.51 ± 0.74 (concentration: 8mM) and 4.79 ± 0.19 (concentration: 10mM).

As for UniProt O94906|O94906-2, the NP40-soluble protein abundance runs as follows: (concentration: 0.1mM) 1.06 ± 0.055; (concentration: 0.5mM) 1.17 ± 0.086; (concentration: 1mM) 1.26 ± 0.17; (concentration: 2mM) 1.42 ± 0.27; (concentration: 4mM) 1.66 ± 0.44; (concentration: 6mM) 1.91 ± 0.46. Moreover, the NP40-soluble protein abundance stood at 2.23 ± 0.58 (concentration: 8mM) and 2.34 ± 0.6 (concentration: 10mM).
